# Among all 2,400 compounds or so, about 180 (7.5%) were called active. This is one part of a sample in which actives are shown more often than they occur.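 How the source made its calls: active means readout below zero, meaning a drop past 3 SD under the dofetilide-free negative control mean; inactive means the rest.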
# Target: Potassium voltage-gated channel subfamily KQT member 2 (Rattus norvegicus) (UniProt O88943)
# Assay: KCNQ2 blockade in CHO cells – cell-based, FluxOR thallium flux, counter-screen for hERG block protector project, confirmation (AID 1946)
# Settings: FluxOR thallium flux fluorescence, at 10 µM, hits give low values, zero marks the 3-SD hit cutoff
# Sequence of Potassium voltage-gated channel subfamily KQT member 2 (Rattus norvegicus) (O88943 whole entry, looked up): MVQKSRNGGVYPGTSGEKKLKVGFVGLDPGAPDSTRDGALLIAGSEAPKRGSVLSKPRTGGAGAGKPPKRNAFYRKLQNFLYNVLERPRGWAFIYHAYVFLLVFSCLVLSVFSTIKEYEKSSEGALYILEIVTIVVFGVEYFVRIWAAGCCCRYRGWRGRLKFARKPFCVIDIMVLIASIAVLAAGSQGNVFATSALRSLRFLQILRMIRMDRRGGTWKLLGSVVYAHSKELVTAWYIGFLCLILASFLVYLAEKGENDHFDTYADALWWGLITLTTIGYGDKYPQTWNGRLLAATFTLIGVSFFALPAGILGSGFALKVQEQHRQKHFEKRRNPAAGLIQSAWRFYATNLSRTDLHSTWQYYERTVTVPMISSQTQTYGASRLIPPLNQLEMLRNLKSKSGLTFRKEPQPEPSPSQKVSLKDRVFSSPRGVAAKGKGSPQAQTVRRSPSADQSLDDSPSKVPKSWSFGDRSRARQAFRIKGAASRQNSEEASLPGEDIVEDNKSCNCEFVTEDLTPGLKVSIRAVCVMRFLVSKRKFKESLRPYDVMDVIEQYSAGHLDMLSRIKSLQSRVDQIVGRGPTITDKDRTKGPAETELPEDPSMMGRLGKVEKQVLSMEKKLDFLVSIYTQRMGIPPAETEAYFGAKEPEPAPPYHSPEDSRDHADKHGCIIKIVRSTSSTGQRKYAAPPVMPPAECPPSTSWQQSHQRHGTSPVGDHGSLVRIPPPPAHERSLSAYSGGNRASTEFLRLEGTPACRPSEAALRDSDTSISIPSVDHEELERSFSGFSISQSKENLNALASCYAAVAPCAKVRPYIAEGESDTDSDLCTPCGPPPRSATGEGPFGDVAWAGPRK
row,Structure (SMILES),activity change vs negative control
1,CC1CN(C(=S)NC(=O)c2ccc(Cl)cc2)CC(C)O1 (stereo unspecified),28.2% (inactive)
2,CCCOc1ccc(C(=O)NNC(=S)NC(=O)c2ccco2)cc1,-4.6% (active)
3,CSc1ccccc1-n1nnnc1SCC(=O)Nc1cc(C)ccc1C,2.3% (inactive)
4,S=c1[nH]cnc2scc(-c3ccccc3)c12,74.3% (inactive)
5,Cc1cccnc1NC(=O)c1csnn1,14.2% (inactive)
6,C=CCOc1ccccc1/C=c1\sc2nc(=O)c(C)nn2c1=O,6.3% (inactive)
7,O=C(NC(=S)NCc1ccccc1)c1cccs1,36.9% (inactive)
8,NC(=O)c1cccnc1Nc1cccc([N+](=O)[O-])c1,0.5% (inactive)
9,CN1C(=O)c2ccc(C(=O)NCc3ccccc3)cc2C1=O,10.5% (inactive)
10,Cc1ccc(S(=O)(=O)N2CCOCC2)cc1NC(=O)CSc1nc2ccccc2c(=O)n1Cc1ccccc1,13.7% (inactive)
11,c1ccc(Cn2ncc3c(N4CCN(C(c5ccccc5)c5ccccc5)CC4)ncnc32)cc1,-7.5% (active)
12,Cn1c(=S)[nH]c2scc(-c3cccs3)c2c1=O,93.4% (inactive)
13,CCCCOc1ccc(-c2c(C#N)c(N)[nH]c(=S)c2C#N)cc1,21.3% (inactive)
14,CC(C)OC(=O)c1c(NC(=O)c2ccco2)sc2c1CCCCC2,3.9% (inactive)
15,O=C(NC(=S)N1CCc2ccccc21)c1ccccc1Cl,93% (inactive)
16,COc1ccccc1C(=O)NNC(=O)C(=O)NC(C)(C)C,31.3% (inactive)
17,O=c1c2cc(Cl)ccc2nc(-c2ccccc2)n1O,56.6% (inactive)
18,Cc1cc(C)c(-c2cc(NC(=O)COC(=O)c3ccc(NC(=O)CC#N)cc3)n(-c3ccccc3)n2)cc1C,7.4% (inactive)
19,CCC1=NN(C(=O)c2ccc(Cl)cc2)C(O)(c2ccc(C)cc2)C1 (stereo unspecified),11.1% (inactive)
20,Cc1ccc(CNC(=O)c2ccc(CNc3c(N4CCCC4)c(=O)c3=O)cc2)cc1,-1.7% (active)
21,CCOC(=O)C1=C(c2ccccc2)NC(=O)NC1c1ccc(O)c(Cl)c1 (stereo unspecified),23.1% (inactive)
22,COC(=O)c1ccc(/C=C/c2ccc3cccc(OC)c3n2)cc1,-0.2% (active)
23,COC(=O)c1c(NC(=S)Nc2ccc(F)cc2[N+](=O)[O-])sc2c1CCCCC2,25.2% (inactive)
24,COc1ccc(NC(=S)NC(=O)c2csnn2)cc1,81.7% (inactive)

row,Structure (SMILES),activity change vs negative control
1,S=c1nc(-c2ccc(Br)cc2)[nH]c2ccccc12,122% (inactive)
2,O=C(Nc1nc(-c2ccccc2)c(-c2ccccc2)o1)c1ccc(F)cc1,40.3% (inactive)
3,COc1ccccc1NC(=O)C1CCCN1C(=O)Nc1ccc(F)cc1 (stereo unspecified),1.7% (inactive)
4,COc1ccc(C(=O)NNC(=O)C(=O)Nc2ccc(C)cc2)cc1,36.9% (inactive)
5,Cc1ccc(/C(O)=C/C(=O)C(=O)NC23CC4CC(CC(C4)C2)C3)cc1,32.5% (inactive)
6,C=CCn1c(O)c(N=NC(=S)Nc2ccc(OC)cc2)c2ccccc21,39.5% (inactive)
7,O=C(Cn1nnc(-c2cccc(C(F)(F)F)c2)n1)N1CCCCCC1,44.7% (inactive)
8,CSC(=S)N/N=C(\C)c1ccccc1,64.1% (inactive)
9,CCc1c(C)sc(NC(=O)CN2CCN(C(=O)c3ccco3)CC2)c1C(=O)OC,44.4% (inactive)
10,N#Cc1c(-c2ccc(Cl)cc2)cc(-c2cccs2)nc1SCC(=O)O,-10.2% (active)
11,CCNC(=S)Nc1nc2c(cc1C(=O)OCC)CCCC2,29.4% (inactive)
12,COCCCn1c(=S)[nH]c2c(sc3ccccc32)c1=O,12.3% (inactive)
13,C/C(=N\NC(N)=S)c1cccnc1,-3.2% (active)
14,Oc1ccc(Cl)cc1C1=NNC(c2cccs2)C1 (stereo unspecified),36.9% (inactive)
15,Cc1cccc(NC(=O)CN2C(=O)S/C(=C\c3ccc(-c4cccc(C(=O)O)c4C)o3)C2=O)c1,-0.8% (active)
16,CCOC(=O)c1nnn(CC(=O)Nc2cccc(F)c2)c1C(=O)OCC,14.1% (inactive)
17,COc1ccc(NC(=O)CC23CC4CC(CC(C4)C2)C3)cn1,73.9% (inactive)
18,COC(=O)C1=NN(C(=O)c2cccc(Br)c2)C(O)(c2ccc(Cl)cc2)C1 (stereo unspecified),158% (inactive)
19,CCSc1nnc(NC(=O)CC(C)C)s1,10.8% (inactive)
20,c1ccc(-c2n[nH]c(-c3ccccn3)n2)cc1,20.5% (inactive)
21,COc1ccc(C(=O)NNC(=O)C(=O)Nc2cccc3ccccc23)cc1,80.5% (inactive)
22,Cc1cc(C)n(-c2nc(NCCCN(C)C)c3c4c(sc3n2)CCCC4)n1,-1.4% (active)
23,CCOC(=O)C1CCN(S(=O)(=O)c2cccc3nonc23)CC1,20.3% (inactive)
24,CN(C(=S)NC(=O)c1ccccc1)C1CCCCC1,29.8% (inactive)

row,Structure (SMILES),activity change vs negative control
1,O=c1ccc(N=Nc2ccccc2)ccc1O,109% (inactive)
2,CC(=O)c1ccc(S(=O)(=O)NCc2ccc(C(=O)N(C)CC(=O)Nc3cccc(F)c3)cc2)cc1,5.5% (inactive)
3,C/C(=N\NC(=O)CSc1nc2ccccc2o1)c1ccc(O)cc1,-1.7% (active)
4,CCCN(CCC)C(=S)NC(=O)c1ccc(Cl)cc1Cl,78% (inactive)
5,CC(C)Oc1cccc(C(=O)N2CCCC2)c1,9.7% (inactive)
6,Cc1ccc(/C=N/N2C(=O)c3ccccc3NC2c2ccc(C)cc2)cc1 (stereo unspecified),-1.1% (active)
7,CCN(CC)c1ccc(/C=c2\sc3nnc(-c4ccccc4Cl)n3c2=O)cc1,-3.9% (active)
8,Cc1ccc(N/C=C/C(=O)c2cccs2)cc1,5% (inactive)
9,CCCCCC(=O)NNC(=S)NC(=O)c1ccc([N+](=O)[O-])cc1,-10.1% (active)
10,Cc1ccc(S(=O)(=O)Nc2ccc(O)c3ccccc23)c(C)c1,-3.3% (active)
11,O=C(COc1ccc(Br)cc1Cl)NC(=S)N1CCc2ccccc21,9.4% (inactive)
12,S=C(NCCc1ccccc1)NCCN1CCOCC1,11.5% (inactive)
13,O=C(Nc1nc2c(Br)cc(Br)cc2c(=O)s1)C1CCC1,40.8% (inactive)
14,Oc1c(Br)cc(Br)cc1CNc1cccc2cccnc12,-1.8% (active)
15,COC(=O)C1=C(C)NC2=C(C(=O)CCC2)C1c1ccc(-c2ccsc2C(=O)OC)o1 (stereo unspecified),75.1% (inactive)
16,O=C(/C=C/Nc1ccc(F)cc1)c1ccco1,12.2% (inactive)
17,CCCCC(=O)Nc1ccc(NCc2ccc(C)s2)cc1,66.2% (inactive)
18,CCOc1ccc(CCNC(=O)Nc2ccccc2C)cc1OCC,13.5% (inactive)
19,Cc1c(N2C(=O)/C(=C\c3ccccc3O)SC2=S)c(=O)n(-c2ccccc2)n1C,90% (inactive)
20,Cc1c(C(=O)NC(=S)NCc2cccnc2)oc2ccccc12,5.5% (inactive)
21,S=c1[nH]cnc2scc(-c3ccc(Br)cc3)c12,28.5% (inactive)
22,Cc1ccc(-c2onc3ccc(Cl)cc23)cc1,-2% (active)
23,CC(NC(=O)NC1CCCCC1)c1ccc2c(c1)OCO2 (stereo unspecified),72.4% (inactive)
24,COCCN(C(=O)CSc1nnc(C)n1Cc1ccccc1)c1c(N)n(CC(C)C)c(=O)[nH]c1=O,1.8% (inactive)

row,Structure (SMILES),activity change vs negative control
1,Cc1ccc(NC(=O)CSc2nnc(C3CC3)n2CC2CCCO2)c(C)c1 (stereo unspecified),-4.1% (active)
2,O=C1NC(=S)S/C1=C\c1ccc2ccccc2c1,75.1% (inactive)
3,COc1ccccc1C(=O)NNC(=O)C(=O)NCc1ccccc1,41.8% (inactive)
4,COc1ccc(OC(=O)Cc2cccc3ccccc23)cc1,15.2% (inactive)
5,COc1ccccc1NC(=O)C(=O)NNC(=O)COc1ccc2ccccc2c1,115% (inactive)
6,CCOC(=O)C(=CNc1cc(C)nn1C(C)(C)C)C(=O)OCC,13% (inactive)
7,O=C(O)C1C2CCC(O2)C1C(=O)Nc1ccc(F)c(Cl)c1 (stereo unspecified),10.3% (inactive)
8,CCc1ccc(S(=O)(=O)NC(=S)NC2CCCCC2)cc1,83.7% (inactive)
9,CC(C)(C)c1ccc(/C=C/C(=O)N2CCCCC2)cc1,32.8% (inactive)
10,S=c1[nH]c(-c2ccc(Cl)cc2)cs1,140% (inactive)
11,COC(=O)CSc1nnc(COc2ccc3ccccc3c2)o1,11.8% (inactive)
12,Cc1cccc(C(=O)NC(=S)N(C)C2CCCCC2)c1,46.3% (inactive)
13,O=C(CN1C(=O)S/C(=C\c2cccs2)C1=O)Nc1ccc(C(=O)O)c(O)c1,44.5% (inactive)
14,CCCn1nnnc1NC(=O)c1cc(Cl)ccc1Cl,-2% (active)
15,Cc1ccc(NS(=O)(=O)c2ccc(NC(=O)c3ccccc3C(=O)O)cc2)cc1C,10.8% (inactive)
16,Cc1ccc(/C=C/C(=O)c2ccccc(=O)c2O)c(C)c1,63.1% (inactive)
17,COCCNC(=O)C(c1ccc(C)o1)N(Cc1ccc(OC)cc1)C(=O)Cn1nnc2ccccc21 (stereo unspecified),33.6% (inactive)
18,Cc1ccc(C(=O)NNc2cc(N3CCCC3)nc(N3CCCC3)n2)cc1,39.7% (inactive)
19,CCOc1ccc(/C=C2/SC(=O)NC2=S)cc1,111% (inactive)
20,Cn1c(=O)cc(-c2ccccc2)c2ccccc21,2.7% (inactive)
21,O=C(/C=C/Nc1ccc(F)c(F)c1)c1cccs1,-2.9% (active)
22,O=c1c(-c2cccc3ccccc23)[n+]([O-])c2ccccc2n1O,27.4% (inactive)
23,O=C(CN1C(=O)S/C(=C\c2cc(Cl)c(O)c(Cl)c2)C1=O)Nc1ccccc1,-7.3% (active)
24,CCOc1ccc2nc(/N=C/c3nc(-c4ccc(Br)cc4)oc3O)sc2c1,13.7% (inactive)

# Reference: PubChem BioAssay AID1946 (Johns Hopkins Ion Channel Center, 2009)
